Measurements published in PubChem BioAssay AID1259313 (Sanford-Burnham Center for Chemical Genomics, 2017).
About 8,500 (2.5%) of roughly 340,000 compounds were called active.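 How the source made its calls: active means melting temperature shift of at least 10% of the positive control shift, at one fixed dose; inactive means the rest.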 Only a selection was taken, and actives are over-represented in it overall.

Test system: Glutamate receptor ionotropic, NMDA 3A (GRIN3A) ligand-binding domain
Assay: binders of NR3A ligand-binding domain, primary screen, biophysical, differential scanning fluorimetry, uHTS (AID 1259313)
Conditions: NR3A LBD differential scanning fluorimetry, at 25 µM, hits give high values, 0% = protein alone, 100% = glycine-bound protein

Q: C#CCOCCOCCOCCNc1nc(N2CCN(C(=O)Cn3cc(CCO)nn3)CC2)nc(N2CCN(C(=O)[C@H](CCCCN)n3cc(CCCC)nn3)CC2)n1 was tested. Which Tm shift relative to glycine control did it give?
A: 0.76% (inactive)

Q: With O=C(NCc1cccnc1)c1cccc(-c2cc3ccccc3oc2=O)c1 as the compound, how does the Tm shift relative to glycine control read?
A: -2.7% (inactive)

Q: CCCN(C(=O)c1nc2nccc(C)n2n1)c1c(N)n(Cc2ccccc2)c(=O)[nH]c1=O was tested. Which Tm shift relative to glycine control did it give?
A: -5.77% (inactive)

Q: For Cc1ccc(C(=O)Nc2ccc(NC(=O)c3cccs3)cc2)c(C)c1, which Tm shift relative to glycine control is on record?
A: 28.3% (active)

Q: For CC1CN(S(=O)(=O)c2ccc(C(=O)Nc3sccc3C(N)=O)cc2)CC(C)O1 (centres undefined), which Tm shift relative to glycine control is on record?
A: -4.29% (inactive)

Q: COCc1[nH][nH]c(=O)c1C=Nc1ccc(F)cc1F was tested. Which Tm shift relative to glycine control did it give?
A: -2.69% (inactive)

Q: How did the Tm shift relative to glycine control turn out when COc1ccc(CNC(=O)CN2CCC(n3nnc4cc(F)ccc43)CC2)cc1 was run?
A: 0.17% (inactive)

Q: With Cc1oc(-c2ccccc2Cl)[n+]([O-])c1C as the compound, how does the Tm shift relative to glycine control read?
A: 0.65% (inactive)

Q: How did the Tm shift relative to glycine control turn out when CCc1ccnc(NS(=O)(=O)c2ccc3c(c2)OCCO3)c1 was run?
A: -2.2% (inactive)

Q: How did the Tm shift relative to glycine control turn out when CNc1nc(Nc2ccc(C)c(Cl)c2)nc(N)c1[N+](=O)[O-] was run?
A: 25.8% (active)

Q: Which Tm shift relative to glycine control does the source give for CCOC(=O)N1CCN(CC(=O)c2ccc3c(c2)CCN3)CC1 here?
A: -1.56% (inactive)

Q: How did the Tm shift relative to glycine control turn out when CCSc1nsc(NC(=O)Nc2cccc(C(C)=O)c2)n1 was run?
A: 0.77% (inactive)

Q: With O=S(=O)(Nc1ccc(-n2cnnn2)cc1)c1ccc(Cl)cc1 as the compound, how does the Tm shift relative to glycine control read?
A: 0.42% (inactive)

Q: How did the Tm shift relative to glycine control turn out when O=C(Cc1c[nH]c2ccccc12)N/N=C/c1cccc(F)c1 was run?
A: -4.78% (inactive)

Q: How did the Tm shift relative to glycine control turn out when CC(C)N1CCC(N2CCN(Cc3cccnc3)CC2CCO)CC1 (centres undefined) was run?
A: -1.29% (inactive)

Q: How did the Tm shift relative to glycine control turn out when Cc1cccc(N(C(=O)c2csnn2)C(C(=O)NCc2ccccc2)c2ccncc2)c1 (centres undefined) was run?
A: -0.09% (inactive)

Q: How did the Tm shift relative to glycine control turn out when Cc1ccccc1NC(=S)NNC(=O)c1cccc(Br)c1 was run?
A: -6.22% (inactive)

Q: For Cc1ccc2nc(-c3ccc(NC(=O)c4cccnc4)cc3)oc2c1, which Tm shift relative to glycine control is on record?
A: 24% (active)

Q: For CSCCC(NC(=O)c1ccccc1)C(=O)N1CCCCCCC1 (centres undefined), which Tm shift relative to glycine control is on record?
A: 0.17% (inactive)

Q: How did the Tm shift relative to glycine control turn out when O=C(NN=Cc1ccccc1O)C(=O)NN=Cc1ccccc1O was run?
A: -0.25% (inactive)

Q: Which Tm shift relative to glycine control does the source give for Cc1c(NC(=O)c2cc(-c3ccc(Cl)s3)nc3ccccc23)c(=O)n(-c2ccccc2)n1C here?
A: 1.05% (inactive)

Q: O=C(O)CSc1ccc(S(=O)(=O)N2CCCC2)cn1 was tested. Which Tm shift relative to glycine control did it give?
A: 0.42% (inactive)

Q: For COc1ccccc1NC(=O)CN1CCN(S(=O)(=O)c2ccc(Br)cc2)CC1, which Tm shift relative to glycine control is on record?
A: 24.1% (active)

Q: With O=C(NCCCN1CCOCC1)C1CCCN(S(=O)(=O)N2CCCCC2)C1 (centres undefined) as the compound, how does the Tm shift relative to glycine control read?
A: -1.39% (inactive)

Q: For O=C(NCCc1ccccc1)C(=O)NCC1OCCN1S(=O)(=O)c1cccs1 (centres undefined), which Tm shift relative to glycine control is on record?
A: 5.49% (inactive)

Q: For NC(=O)c1oc2ccccc2c1NC(=O)CS(=O)(=O)c1ccccc1, which Tm shift relative to glycine control is on record?
A: -2.6% (inactive)

Q: With COc1ccc(NC(=O)CN(C)C(=O)/C=C/c2cn(Cc3ccccc3)nc2-c2cccnc2)cc1 as the compound, how does the Tm shift relative to glycine control read?
A: -0.36% (inactive)

Q: How did the Tm shift relative to glycine control turn out when COc1ccc(S(=O)(=O)N(C)C[C@H]2Oc3c(NC(=O)Nc4ccc5c(c4)OCO5)cccc3C(=O)N([C@H](C)CO)C[C@@H]2C)cc1 was run?
A: -34% (inactive)

Q: For O=C(O)C1CCCCC1C(=O)N1CCN(S(=O)(=O)c2ccc(F)cc2)CC1 (centres undefined), which Tm shift relative to glycine control is on record?
A: 14.4% (active)

Q: For O=C(COc1ccccc1)Nc1ccc(F)cc1, which Tm shift relative to glycine control is on record?
A: -8.63% (inactive)

Q: For COc1ccc2nc(NC(=O)c3ccc(Br)s3)sc2c1, which Tm shift relative to glycine control is on record?
A: 31.3% (active)

Q: For COc1ccc(CCNC(=O)COC(=O)Cc2cccc(F)c2)cc1, which Tm shift relative to glycine control is on record?
A: 15.5% (active)

Q: CCCCn1c(N)c(N(CC)C(=O)c2ccccc2C(F)(F)F)c(=O)[nH]c1=O was tested. Which Tm shift relative to glycine control did it give?
A: -1.66% (inactive)

Q: How did the Tm shift relative to glycine control turn out when Cc1ccc(C(=O)Nc2ccccc2-c2ccccc2)cc1S(=O)(=O)Nc1ccccc1 was run?
A: 9.58% (inactive)

Q: Which Tm shift relative to glycine control does the source give for CN(CC1CCCN(CCc2cccc(C(F)(F)F)c2)C1)C(=O)c1ccc2nc[nH]c2c1 (centres undefined) here?
A: 1.25% (inactive)

Q: With CC(=O)Nc1cccc(Nc2nc(-c3cccs3)nc3ccccc23)c1 as the compound, how does the Tm shift relative to glycine control read?
A: 1.63% (inactive)

Q: How did the Tm shift relative to glycine control turn out when COc1ccccc1C(=O)NC(=S)Nc1ccccc1N1CCCCC1 was run?
A: -4.34% (inactive)

Q: O=C(/C(=C/c1cccc(Cl)c1)c1nc2ccccc2[nH]1)c1ccccc1 was tested. Which Tm shift relative to glycine control did it give?
A: 23% (active)

Q: With CCOC(=O)C1=C(CC)Nc2ccccc2N=C1NC(=O)c1cccc(S(=O)(=O)N2CCCC2)c1 as the compound, how does the Tm shift relative to glycine control read?
A: 0% (inactive)

Q: How did the Tm shift relative to glycine control turn out when CCCC(C(=O)n1nc(C)cc1C)C(NS(=O)(=O)c1ccc(C)cc1)c1ccccc1 (centres undefined) was run?
A: -0.23% (inactive)

Q: How did the Tm shift relative to glycine control turn out when C=C(C)COc1ccc(-c2n[nH]c(C)c2-c2ccccc2)c(O)c1 was run?
A: 10.9% (active)

Q: With Oc1ccc(-c2nncn2-c2ccccc2)cc1 as the compound, how does the Tm shift relative to glycine control read?
A: -3.14% (inactive)

Q: With COc1ccc(NS(=O)(=O)c2ccc3oc(SCC(N)=O)nc3c2)cc1 as the compound, how does the Tm shift relative to glycine control read?
A: -0.47% (inactive)

Q: Which Tm shift relative to glycine control does the source give for COc1ccccc1C1C(C#N)=C(N)Oc2c1c(-c1ccccc1)nn2-c1ccccc1 (centres undefined) here?
A: 22.2% (active)

Q: Which Tm shift relative to glycine control does the source give for O=C(COc1ccccc1F)Nc1nc(-c2ccccn2)cs1 here?
A: -41.9% (inactive)

Q: For COc1ccc(Cl)cc1NC(=O)COc1ccc2c(c1)OCO2, which Tm shift relative to glycine control is on record?
A: -1.71% (inactive)

Q: COc1cc2c(cc1OC)C(C(=O)Nc1cc(C)c(OC)c(C)c1)CC(=O)N2 (centres undefined) was tested. Which Tm shift relative to glycine control did it give?
A: 0.68% (inactive)

Q: O=C(CSC1=NCCS1)Nc1nc(-c2ccccc2)cs1 was tested. Which Tm shift relative to glycine control did it give?
A: -5.63% (inactive)

Q: Cc1c(NC(=O)c2c([N+](=O)[O-])cnn2C)c(=O)n(-c2ccccc2)n1C was tested. Which Tm shift relative to glycine control did it give?
A: -0.61% (inactive)

Q: How did the Tm shift relative to glycine control turn out when CN(Cc1ccc(F)cc1Cl)S(=O)(=O)c1cccs1 was run?
A: 1.26% (inactive)

Q: CC1CC(C)CN(CC(=O)Nc2ccc(S(N)(=O)=O)cc2)C1 (centres undefined) was tested. Which Tm shift relative to glycine control did it give?
A: 10% (active)

Q: CCOC(=O)c1oc2c(CN3CCN(C)CC3)c(O)ccc2c(=O)c1-c1ccc(Br)cc1 was tested. Which Tm shift relative to glycine control did it give?
A: -3.94% (inactive)

Q: For CN(C)S(=O)(=O)c1ccc(NC(=O)COC(=O)c2n[nH]c3ccccc23)cc1, which Tm shift relative to glycine control is on record?
A: -2.54% (inactive)

Q: How did the Tm shift relative to glycine control turn out when Cc1ccc(-c2nn(-c3ccccc3)cc2C(=O)NC2CCC(O)CC2)cc1 (centres undefined) was run?
A: -1.68% (inactive)

Q: For CN(c1ccccc1)S(=O)(=O)c1ccc(C(=O)NCCc2ccccc2)cc1, which Tm shift relative to glycine control is on record?
A: -0.95% (inactive)

Q: How did the Tm shift relative to glycine control turn out when COc1cccc(-n2cc3c(c2-c2ccccc2)c(=O)n(C)c(=O)n3C)c1 was run?
A: -1.71% (inactive)

Q: For CC(C)c1cc(N=O)cc(C(C)C)c1O, which Tm shift relative to glycine control is on record?
A: 14% (active)

Q: O=C(Nc1ccccc1F)c1cc(S(=O)(=O)N2CCCCC2)cs1 was tested. Which Tm shift relative to glycine control did it give?
A: -1.16% (inactive)

Q: With COc1ccc(NC(=O)/C(N=Nc2cccc(S(=O)(=O)Nc3ccc(SC(F)F)cc3)c2)=C(\C)O)cc1 as the compound, how does the Tm shift relative to glycine control read?
A: 28% (active)
